Reference: article PMC5540273 (PLoS ONE, 2017)

Experiments:
Conditions in all cases: concentration: 1 μM,replicates: in singlicate; n = 1
CSNK1G1 = test system: CSNK1G1
CSNK1G2 = test system: CSNK1G2
CSNK1G3 = test system: CSNK1G3
CSNK2A1 = test system: CSNK2A1
CSNK2A2 = test system: CSNK2A2
CTK = test system: T1, CTK
T1 construct: gene MATK

DAPK1 = test system: DAPK1
DAPK2 = test system: DAPK2
DAPK3 = test system: DAPK3
DCAMKL1 = test system: T2, DCAMKL1
T2 construct: gene DCLK1

DCAMKL2 = test system: T3, DCAMKL2
T3 construct: gene DCLK2

DCAMKL3 = test system: T4, DCAMKL3
T4 construct: gene DCLK3

DDR1 = test system: DDR1
DDR2 = test system: DDR2
DLK = test system: T5, DLK
T5 construct: gene MAP3K12

DMPK2 = test system: T6, DMPK2
T6 construct: gene CDC42BPG

DMPK = test system: DMPK
DRAK1 = test system: T7, DRAK1
T7 construct: gene STK17A

DRAK2 = test system: T8, DRAK2
T8 construct: gene STK17B

DYRK1A = test system: DYRK1A
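Also: KINOMEscan kinase panel screen.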

| SMILES | %Inh (CSNK1G1) [%] | %Inh (CSNK1G2) [%] | %Inh (CSNK1G3) [%] | %Inh (CSNK2A1) [%] | %Inh (CSNK2A2) [%] | %Inh (CTK) [%] | %Inh (DAPK1) [%] | %Inh (DAPK2) [%] | %Inh (DAPK3) [%] | %Inh (DCAMKL1) [%] | %Inh (DCAMKL2) [%] | %Inh (DCAMKL3) [%] | %Inh (DDR1) [%] | %Inh (DDR2) [%] | %Inh (DLK) [%] | %Inh (DMPK2) [%] | %Inh (DMPK) [%] | %Inh (DRAK1) [%] | %Inh (DRAK2) [%] | %Inh (DYRK1A) [%] |
| --- | --- | --- | --- | --- | --- | --- | --- | --- | --- | --- | --- | --- | --- | --- | --- | --- | --- | --- | --- | --- |
| Nc1nccc(-c2ccc3c(N)n[nH]c3c2)n1 [GSK1034945] | 0 | 0 | 19 | 41 | 64 | 0 | 45 | 0 | 19 | 12 | 0 | 36 | 0 | 0 | 1 | 2 | 0 | 98.1 | 89 | 99.6 |
| CN(c1cccc(CNc2nc(Nc3ccc4c(c3)CC(=O)N4)ncc2C(F)(F)F)c1)S(C)(=O)=O | 0 | 5 | 16 | 35 | 44 | 0 | 35 | 0 | 1 | 55 | 9 | 86 | 43 | 3 | 4 | 0 | 0 | 99.4 | 97.5 | 74 |
| O=C(Nc1cccc(C(F)(F)F)c1)c1cccc(Oc2ccc3nccn3n2)c1 | 1 | 10 | 1 | 0 | 0 | 69 | 0 | 0 | 0 | 0 | 6 | 9 | 97.1 | 95.9 | 0 | 1 | 13 | 0 | 0 | 5 |
| CS(=O)c1ccc(-c2coc3ccc(-c4n[nH]c(=O)o4)cc23)cc1 (centres unmarked) | 0 | 20 | 5 | 100 | 99.8 | 0 | 52 | 67 | 59 | 3 | 0 | 0 | 0 | 15 | 0 | 0 | 29 | 61 | 100 | 66 |
| CNC(=O)c1ccccc1Nc1nc(Nc2cccc(CS(C)(=O)=O)c2)ncc1C.O=CO [GSK1520489] | 27 | 61 | 26 | 92.3 | 98.6 | 38 | 89 | 57 | 81 | 37 | 15 | 0 | 99.9 | 95.9 | 96.6 | 0 | 0 | 91.6 | 5 | 95.6 |
| COC(=O)c1cccc(NC(=O)NC2CCN(c3ccnc(NCc4ccc(F)cc4)n3)CC2)c1 [GSK1379860] | 0 | 0 | 9 | 7 | 0 | 1 | 0 | 0 | 3 | 0 | 18 | 3 | 18 | 0 | 17 | 12 | 0 | 0 | 34 | 18 |
| Cn1ccc2ncnc(Oc3ccc(NC(=O)Nc4cncc(C(F)(F)F)c4)c(Cl)c3)c21 | 0 | 5 | 0 | 0 | 0 | 0 | 0 | 0 | 0 | 0 | 0 | 0 | 100 | 99.9 | 0 | 0 | 0 | 0 | 0 | 0 |
| C[C@@H](Oc1cc(-n2cnc3cc(-c4cnn(C)c4)ccc32)sc1C(N)=O)c1ccccc1Cl [GSK580432] | 30 | 0 | 15 | 7 | 67 | 0 | 75 | 43 | 34 | 10 | 10 | 0 | 42 | 3 | 29 | 1 | 45 | 6 | 15 | 18 |
| Cn1ccc2ncnc(Oc3ccc(NC(=O)Nc4cnn(C(C)(C)C)c4)c(Cl)c3)c21 | 0 | 32 | 0 | 0 | 38 | 20 | 8 | 0 | 0 | 10 | 5 | 2 | 100 | 100 | 0 | 0 | 15 | 0 | 3 | 11 |
| Cn1ccc2ncnc(Oc3ccc(NC(=O)Nc4cccc(C(F)(F)F)c4)c(F)c3)c21 | 9 | 20 | 0 | 0 | 0 | 0 | 1 | 0 | 13 | 12 | 18 | 17 | 96.9 | 100 | 0 | 4 | 0 | 0 | 24 | 0 |
| Cc1ccc(Nc2ccnc(Nc3ccc4c(c3)CS(=O)(=O)C4)n2)cc1O.Cl [GW579362] | 10 | 0 | 19 | 63 | 84 | 25 | 63 | 38 | 70 | 25 | 0 | 0 | 86 | 78 | 78 | 30 | 0 | 45 | 57 | 38 |
| CCNCC(Cc1ccccc1)NC(=O)c1cc(Br)c(-c2ccnc3[nH]ccc23)s1.Cl.Cl (centres unmarked) [GSK1383280] | 8 | 5 | 46 | 87 | 71 | 0 | 7 | 9 | 28 | 42 | 0 | 40 | 8 | 18 | 11 | 90 | 23 | 0 | 0 | 37 |
| CCn1c(-c2nonc2N)nc2cncc(Br)c21 [SB-738004] | 5 | 0 | 7 | 0 | 21 | 0 | 39 | 55 | 46 | 18 | 2 | 7 | 0 | 39 | 43 | 10 | 0 | 5 | 0 | 98 |
| COc1cccc(C2=C(Nc3cccc(Cl)c3)C(=O)NC2=O)c1 [SB-341556] | 0 | 0 | 19 | 11 | 4 | 0 | 3 | 0 | 7 | 0 | 0 | 31 | 16 | 0 | 0 | 0 | 6 | 0 | 0 | 55 |
| Cc1cccc(-c2nc(Nc3ccncc3)c3sccc3n2)n1 [GW869641] | 0 | 1 | 13 | 6 | 30 | 20 | 18 | 11 | 36 | 0 | 21 | 18 | 55 | 66 | 0 | 98.5 | 18 | 2 | 13 | 20 |
| O=C(Nc1ccccc1)c1cccc(Oc2ccc3nccn3n2)c1 | 10 | 6 | 0 | 0 | 11 | 28 | 100 | 0 | 0 | 0 | 40 | 0 | 45 | 42 | 1 | 6 | 11 | 7 | 14 | 0 |
| O=C(Nc1cccc(Oc2ccc3nccn3n2)c1)Nc1cccc(C(F)(F)F)c1 | 0 | 0 | 26 | 0 | 3 | 49 | 14 | 0 | 0 | 0 | 15 | 0 | 99.3 | 97.8 | 3 | 15 | 0 | 0 | 0 | 0 |
| Cn1ccc2ncnc(Oc3ccc(NC(=O)Nc4cc(C(C)(C)C)on4)c(Cl)c3)c21 | 17 | 15 | 0 | 21 | 30 | 48 | 0 | 0 | 0 | 25 | 15 | 0 | 100 | 99.4 | 0 | 6 | 0 | 11 | 35 | 26 |
| COc1cc(Nc2nccc(N3CCC(NC(=O)c4cccc(C#N)c4)C3)n2)cc(OC)c1OC (centres unmarked) [GSK1379751] | 0 | 0 | 7 | 0 | 0 | 0 | 0 | 0 | 6 | 5 | 0 | 0 | 0 | 24 | 30 | 1 | 0 | 20 | 4 | 0 |
